Cruzain noTriton: cruzain (T. cruzi) inhibition without detergent | P25779 | purified cruzain, Z-FR-AMC fluorescence, no detergent | Potency, µM, without a hit: max response, negative = inhibition, actives largely listed as inhibitors | hit rate 2.3% among 200,000 | AID 1476;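 further: plate controls were enzyme without inhibitor for no effect and buffer without enzyme for full effect; nearly all actives have a fitted effect of over 40% in size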
Target sequence (P25779 123-467 limits assumed): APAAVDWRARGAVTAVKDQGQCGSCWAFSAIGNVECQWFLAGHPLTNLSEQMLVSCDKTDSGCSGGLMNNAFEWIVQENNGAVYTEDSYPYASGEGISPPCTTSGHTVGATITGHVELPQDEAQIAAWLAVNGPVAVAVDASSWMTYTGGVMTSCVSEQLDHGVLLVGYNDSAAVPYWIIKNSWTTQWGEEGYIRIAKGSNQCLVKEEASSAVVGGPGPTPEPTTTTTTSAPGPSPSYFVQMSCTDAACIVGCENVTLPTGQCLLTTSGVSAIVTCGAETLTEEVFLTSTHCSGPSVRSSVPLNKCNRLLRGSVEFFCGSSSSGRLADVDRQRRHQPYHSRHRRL
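Purified cruzain at 1.5 nM, pre-incubated 15 min with compound at room temperature in 100 mM sodium acetate pH 5.5, 5 mM DTT, 0.00005% Triton X-100. Reaction started with 2 uM Z-FR-AMC; AMC fluorescence increase over 60 s gives rate.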
Cruzain Triton: blocks cruzain activity in presence of Triton detergent; purified cruzain, Z-FR-AMC fluorescence, 0.01% Triton; AID 1478; hit rate 0.43% among 200,000; Potency, µM, for the others: max response, negative = inhibition, actives largely listed as inhibitors;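 further: plate controls were neutral wells for no effect and buffer without enzyme for full effect; nearly all actives have a fitted effect of over 40% in size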
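Cysteine protease activity tested under reducing, mildly acidic conditions (100 mM sodium acetate pH 5.5, 5 mM DTT) plus 0.01% Triton X-100. Cruzain 1.5 nM; substrate Z-FR-AMC 2 uM; 15 min compound preincubation at room temperature.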
Active calls of the source: *; ? = inconclusive; ! = a repeat was not active. Most compounds without a hit are left out; they make up all but 2.5% or so of the library. The call rests on the fitted dose curve; in most records, active means well fitted curve in the direction sought with a large enough effect; inconclusive means small, poorly fitted or top-dose-only effect, or another doubt; inactive means no such curve, though single readings can be large; an effect the other way counts as inactive or inconclusive. Potency means the concentration at half of the fitted maximal effect.

SMILES	Cruzain noTriton	Cruzain Triton
CO[C@H]1C([C@@]2(C)O[C@@H]2CC=C(C)C)[C@]2(CC[C@H]1OC(=O)/C=C/C=C/C=C/C=C/C(=O)O)CO2 (some centres not stated)	?	0%
Cc1ccc(C)c(NC(=O)/C(C#N)=C/c2cn(CC(=O)NCc3ccco3)c3ccccc23)c1	7.9µM*	11%
C=C1C[C@]23C[C@@]1(O)CC[C@H]2[C@@]12C=C[C@H](O)C(C)(C(=O)O1)[C@H]2[C@@H]3CC(=O)O	0%	3%
O=C(Nc1c(C(=O)Nc2ccccc2F)oc2ccccc12)c1cc2ccccc2o1	2%	1%
O=C(N/N=C\C=C\c1ccc2c(c1)OCO2)C1COc2cc3ccccc3cc2O1 (configuration not stated)	25µM*	-7%
COc1ccc([N+](=O)[O-])cc1NC(=O)CSc1ccccc1	7%	-9%
CCOc1ccc(NC(=O)c2ccc(CN3C(=O)C(C)=C(c4ccc(C)cc4)S3(=O)=O)cc2)cc1	-1%	-1%
NC(=O)c1c(NC(=O)c2ccc(S(=O)(=O)N(CCCl)CCCl)cc2)sc2c1CCCCC2	4µM*	1%
COc1ccc2c(CNC3CCCC3)c(C(=O)O)n(Cc3ccccc3C)c2c1	10%	-1%
CCn1c2ccccc2c2cc(NC(=O)C(C)Oc3ccccc3)ccc21 (configuration not stated)	?	0%
CCN1C(=O)c2ccccc2Sc2ccc(NC(=O)c3ccc(C#N)cc3)cc21	-1%	0%
Cc1cc(=O)oc2c(CN(C)Cc3ccccc3)c(O)ccc12	?	20µM*
CCOC(=O)C1CCCN(C(=O)c2ccccc2NC(=O)c2nsc3ccccc23)C1 (configuration not stated)	11%	-5%
CCN(c1ccc(C)cc1C)S(=O)(=O)c1nnc(NC(=O)CC(C)C)s1	8%	-5%
O=C(COc1ccccc1)Nc1ccc2nc(SCC(=O)N3CCc4ccccc43)sc2c1	-8%	-1%
COc1cccc(NC(=O)Cn2c(=O)n(CCC(=O)NCc3ccccc3OC)c(=O)c3ccccc32)c1	4%	-1%
CN(C)c1ccc(NC(=O)CC(NCc2cccnc2)C(=O)O)cc1 (configuration not stated)	-8%	-1%
COc1ccc(-c2ccc(NS(=O)(=O)c3ccc(NC(C)=O)cc3)cc2)nn1	-2%	-2%
COc1ccccc1OCC(=O)Nc1oc(-c2ccccc2)c(-c2ccccc2)c1C#N	?	0%
Cc1ccccc1Cn1cnc2nc3c(cc2c1=O)CC(C)CC3 (configuration not stated)	25%	6%
C/C=C/C1=CC2=CC(=O)C(C)(OC(=O)c3c(C)cc(O)cc3O)C(=O)C2=CO1 (configuration not stated)	-4%	0%
Cc1ccccc1C(=O)NC(CC(C)C)C(=O)OCc1cc(=O)n2cc(Br)ccc2n1 (configuration not stated)	16µM*	14µM*
COc1ccc(C2CC(c3cccs3)=NN2c2nc(-c3ccccc3)cs2)cc1OC (configuration not stated)	7.9µM*	-4%
Cc1ccc(Nc2nc(-c3sc(NC(=O)c4cccc(Cl)c4)nc3C)cs2)cc1	4µM*	6%
COc1ccc(OC)c(C(=O)COC(=O)CNC(=O)c2ccccc2)c1	13µM*	14µM*
SMILES	Cruzain noTriton	Cruzain Triton
Nc1c(C(=O)Nc2ccc(Cl)cc2F)sc2nc(-c3cccs3)ccc12	25µM*	-11%
COc1ccc(C2CC(c3ccccc3)=NN2C(=O)COC(=O)c2cccnc2)cc1 (configuration not stated)	16µM*	-8%
CCOC(=O)c1c(NC(=O)C2CCCN(S(=O)(=O)c3ccccc3)C2)sc2c1CCCC2 (configuration not stated)	?	-3%
CCN1CCN(C(=S)c2ccc(Br)cc2)CC1	4%	4%
CC(=O)n1nc(-c2cccnc2)nc1NCc1ccc(F)cc1	-5%	-5%
Cc1ccc(-c2nc3nc(C)cc(Nc4ccccc4O)n3n2)cc1	-10%	-2%
CCN1CCN(c2ncc3c(n2)CCN(Cc2sccc2C)C3)CC1	2%	-3%
COC(=O)CSc1nc2sc3c(c2c(=O)n1-c1ccccc1)C(C)CCC3 (configuration not stated)	-14%	-1%
COc1cc(NC(=O)CN2CCN(c3ccccc3F)CC2)c(C)cc1[N+](=O)[O-]	25µM*	2%
Cc1cc2ccccc2n1CCNC(=O)C1CCCCC1	0%	-4%
COc1ccc2c(c1)-c1nc(NC(=O)c3ccc(C)cc3)sc1CC2	?	-4%
Cn1c(SCC(=O)Nc2cccc(Br)c2)nnc1-c1cc2ccccc2o1	13µM*	1%
CC(C)Oc1ccc(CNC(=O)Cc2ccc(NC(=O)N3CCSc4ncccc43)cc2)cc1	18%	-10%
COc1ccccc1CN(Cc1cc2cc3c(cc2[nH]c1=O)OCCO3)Cc1nnnn1Cc1ccco1	?	-11%
Cc1cc(C)c(-c2n[nH]c3c2C(c2ccccc2F)N(Cc2ccco2)C3=O)c(O)c1 (configuration not stated)	?	-13%
COc1ccc(-c2cc(C(=O)OCC(=O)c3ccc(C)c([N+](=O)[O-])c3)c3ccccc3n2)cc1	10µM*	-1%
COc1ccccc1/C=C/c1nc(C#N)c(N(C)C)o1	?	14µM*
Cc1cc(NC(=O)CN(c2cccc(C)c2C)S(=O)(=O)c2ccccc2)ccc1Br	6.3µM*	-3%
O=C(c1ccc2c(c1)N(Cc1ccccc1F)C(=O)c1ccccc1S2(=O)=O)N1CCc2ccccc21	3%	0%
CCN(C(=O)c1cc2cc3ccc(OC)cc3nc2o1)c1cccc(C)c1	9%	-15%
CCN(C#N)c1nc(NC(C)C)nc(NC(C)C)n1	7%	0%
Cc1ccc2c(nc3s/c(=C/c4cccs4)c(=O)n32)c1C	16µM*	-2%
Cc1cccn2c(=O)cc(CSc3nnc(NC(=O)COc4ccc(F)cc4)s3)nc12	-11%	-2%
CSc1ccc(CCNC(=O)c2ccc3c(Cl)c4c(nc3c2)CCCC4)cc1	-1%	-3%
COc1cc(/C=N/Nc2nc3ccccc3s2)ccc1OC(=O)c1ccccc1F	?	-3%
SMILES	Cruzain noTriton	Cruzain Triton
O=C(CSc1nnc(-c2ccccc2)o1)n1c2c(c3ccccc31)CCCC2	25µM*	0%
O=C(CSc1nc2cc(S(=O)(=O)N3CCOCC3)ccc2o1)NC1CCCc2ccccc21 (configuration not stated)	25µM*	-3%
COc1ccc2c(c1)cc1c(=O)n(CC(=O)NCc3ccco3)nc(C)n12	3%	-1%
O=S(=O)(c1ccc(-c2nc3ccccc3s2)cc1)N1CCCC1	25µM*	3%
CCC12CN3CC(C)(CN(C1)C3c1c[nH]c3ccc(OC)cc13)C2=O (configuration not stated)	-1%	-3%
Cc1cc(C)c(S(=O)(=O)NCC(c2ccc(N(C)C)cc2)N2CCc3ccccc32)c(C)c1 (configuration not stated)	20µM*	-2%
CCNC(=O)c1nn(-c2ccccc2C)nc1CO	11%	0%
Cc1cccc(C)c1OCC(=O)Nc1cccc(-c2nnc(-c3ccccc3)o2)c1	?	4%
Cc1cc(Br)c(OCc2ccc(C(=O)N/N=C3\CC(=O)CC(C)(C)C3)cc2)c(Br)c1	10µM*	-1%
C=CCNC(=O)c1ccc(-c2nc(-c3ccc(Cl)cc3Cl)cs2)cc1	-15%	4%
CC(C)c1ccc(NC(=O)c2ccc(F)c(S(=O)(=O)N3CCN(c4ccccc4F)CC3)c2)cc1	21%	3%
CCNc1nc(SC)nc(N(C#N)CC(=O)OC)n1	13µM*	14µM*
COc1ccc(CNC(=O)c2cnc3sc(N4CCCC4)nn3c2=O)cc1OC	-7%	-4%
CCCCOc1ccc(CNC(=O)CN2C(=O)CCn3nc(-c4cn(C)c5ccccc45)cc32)cc1	?	-3%
CN(C)S(=O)(=O)N1CCC(N2CCN(Cc3ccc(F)cc3)C(=O)C2=O)CC1	7%	6%
CC(=O)C(N=Nc1ccccc1)(Sc1nnc(-c2ccccc2)n1-c1ccccc1)C(=O)Nc1ccccc1 (configuration not stated)	25µM*	-1%

Screening results (PubChem)
